Inconclusive results are not listed. The source made the active and inactive calls. The calls were made as follows: active = hit-call score of the fitted dose curve at least 0.9, where 1 is the maximum; inconclusive = response in the unintended direction; inactive = score below 0.9.

The experiment deals with Oxysterols receptor LXR-alpha (Homo sapiens) (UniProt Q13133). Kind of experiment: ATG_LXRa_TRANS: Attagene TRANS-FACTORIAL HepG2 Assay for human Liver X Receptor alpha (LXRa) (AID 2282980). Particulars: HepG2 Attagene TRANS reporter, LXRa transactivation. Here is the method: ATG_TRANS is a cell-based, multiplexed-readout assay that uses HepG2, a human liver cell line, with measurements taken at 24 hours after chemical dosing in a 24-well plate.ATG_LXRa_TRANS is one of 30 assay component(s) measured or calculated from the ATG_TRANS assay. It is designed to make measurements of mRNA induction, a form of inducible reporter, as detected with fluorescence intensity signals by Reverse transcription polymerase chain reaction (RT-PCR) and Capillary electrophoresis technology.Data from the assay component ATG_LXRa_TRANS was analyzed into 1 assay endpoint. This assay endpoint, ATG_LXRa_TRANS, was analyzed in the positive analysis fitting direction relative to DMSO as the negative control and baseline of activity. Using a type of inducible reporter, measures of mRNA for gain-of-signal activity can be used to understand the reporter gene at the transcription factor-level as they relate to the gene NR1H3. Furthermore, this assay endpoint can be referred to as a primary readout, because this assay has produced multiple assay endpoints where this one serves a reporter gene function. To generalize the intended target to other relatable targets, this assay endpoint is annotated to the nuclear receptor intended target family, where the subfamily is non-steroidal.
Oxysterols receptor LXR-alpha (Homo sapiens), sequence (Q13133 whole entry, looked up): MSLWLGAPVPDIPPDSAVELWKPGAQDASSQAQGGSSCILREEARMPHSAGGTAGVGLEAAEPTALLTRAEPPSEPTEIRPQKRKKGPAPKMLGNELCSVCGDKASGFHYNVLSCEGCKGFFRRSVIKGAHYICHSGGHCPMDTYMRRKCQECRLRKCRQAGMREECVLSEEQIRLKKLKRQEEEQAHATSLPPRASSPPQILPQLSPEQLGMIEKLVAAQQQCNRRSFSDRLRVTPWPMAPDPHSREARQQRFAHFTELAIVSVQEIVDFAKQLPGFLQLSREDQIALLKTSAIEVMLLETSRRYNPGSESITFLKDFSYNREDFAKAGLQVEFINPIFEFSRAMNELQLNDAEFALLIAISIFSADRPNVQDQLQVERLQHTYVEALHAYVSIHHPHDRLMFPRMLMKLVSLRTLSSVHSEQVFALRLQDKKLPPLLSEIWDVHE
Human liver HepG2 cells are transiently transfected with multiple reporter transcription units (MRTUs) in 6-well plates using FuGene 6 reagent (Roche; 3 ml FuGene/1 mg DNA). The MRTU constructs are regulated by a cis-regulating element (promoter). […] A major difference between the CIS and TRANS system is that in CIS activities of endogenous TFs are measured, whereas the TRANS assay evaluates changes in activities of exogenous, chimeric NR-Gal4 proteins. […] At the end of 24 hour incubation, total RNA was isolated using TriZol reagent (Invitrogen). The isolated RNA is then reverse-transcribed using oligo(dT) primer and Mo-MLV reverse transcriptase (Invitrogen) with DNAse I (Ambion) treatment for 30 min. The one-tenth of the produced cDNA was amplified by PCR using Taq DNA polymerase (Invitrogen) and two reporter sequence-specific primers. The PCR products were fluorescently labeled by primer extension with 6-arboxyfluorescein (6-FAM) 5'-labeled reporter sequence-specific primer (2 min at 95 C, 20 s at 68 C and 10 min at 72 C) and these products were digested with 5U of HpaI (New England Biolabs) for 2h at 37 C. The fragments were purified using Qiaquick PCR columns (Qiagen), analyzed on an ABI 3130xL genetic analyzer (Applied Biosystems) with peak positions identified by using a set of X-rhodamine (ROX)-labeled MapMarker1000 molecular weight standards (BioVentures). The raw capillary electrophoresis data was processed using Attagraph software (Attagene).
On to `CCCC[N+](C)(CCCC)CCCC`, for which the call was inactive.

As to `C1=COCCC1`, the outcome was inactive.

In the case of `C=CCOCC(O)CO` (stereo not given), the compound was called inactive.

As for `CC1=CC(O)CC(C)(C)C1` (stereo not given), the compound was classed as inactive.

`CCOc1ccc(NC(C)=O)cc1`: the call was inactive. As for `CCCCN(CCCC)CCCCCCN(CCCC)CCCC`, the result was inactive. As for `CN1CCc2cccc3c2[C@H]1Cc1ccc(O)c(O)c1-3`, the compound was called inactive.

For the compound `Cc1ccc(C(C)(C)O)cc1`, the call was inactive. The result for `N=C1N=C(N)c2ccccc21` reads “inactive”; that for `CNC(=C[N+](=O)[O-])NCCSCc1ccc(CN(C)C)o1`, “inactive”. The result for `O=C(O)c1cccc(Cl)n1` reads “inactive”.

As to `CC1(C)CC(=O)CC(C)(C)N1`, the outcome was inactive.

Regarding `CC(=O)OC(C)(C)C1CC=C(C)CC1` (stereo not given), the call was inactive.

Turning to `CC/C=C\C#N`, the call was inactive. As for `O=S(=O)(O)c1cc(S(=O)(=O)O)c2c(N=Nc3ccccc3)c(O)ccc2c1`, the outcome was inactive. The result for `CCC(C)COC(=O)CC(C)C` (stereo not given) reads “inactive”; that for `CC1=CC(C)C(C=O)C(C)C1` (stereo not given) (tested in a mixture with another compound), “inactive”; that for `O=S1(=O)CC(Cl)(Cl)C(Cl)(Cl)C1`, “inactive”. The entry for `C=CCCCCCCCCC(=O)OCC` is “inactive”. Regarding `Nc1ccn([C@H]2CC[C@@H](CO)O2)c(=O)n1`, the compound was classed as inactive. The entry for `C1COCO1` is “inactive”. In the case of `Nc1ccc(O)c(N)c1`, the call was inactive. `C=COCC1CCC(COC=C)CC1` (stereo not given): the compound was called inactive. For `CCC(=O)OC(C)(C)C1CC=C(C)CC1` (stereo not given), the compound was called inactive. In the case of `CC(=O)OCC=C(C)CCC=C(C)CCC=C(C)C`, the compound was called inactive. With `CCCOC(=O)CC`, the compound was called inactive. The result for `CCC(C)(C)C1CCC(OC)CC1` (stereo not given) reads “inactive”; that for `CC(=O)c1ccc2ccccc2c1`, “inactive”. For the compound `CCCCCCOC(C)=O`, the compound was classed as inactive. In the case of `CC1=CC[C@@H]2C[C@H]1C2(C)C`, the compound was classed as inactive.

Regarding `Cc1cc(N)n(-c2ccccc2)n1`, the call was inactive. The entry for `CCCC(O)C(CC)CO` (stereo not given) is “inactive”; for `CC(=O)CCc1ccc(O)cc1` it is “inactive”; for `CCCCCC(=O)O[C@]1(C(C)=O)CC[C@H]2[C@@H]3CCC4=CC(=O)CC[C@]4(C)[C@H]3CC[C@@]21C` it is “inactive”.

Consider `CCCCCCC(O)CCOC(C)=O` (stereo not given), for which the call was inactive. The entry for `Cc1cc(O)c2c(c1)C(=O)c1cc(O)cc(O)c1C2=O` is “inactive”. Take `O=S(=O)(O)CCCN1CCOCC1`: the compound was called inactive. Consider `C=C(C)C(=O)OCCC[Si](OC)(OC)OC`, for which the result was inactive. On to `Nc1ccc(N)c([N+](=O)[O-])c1`, for which the compound was classed as inactive. On to `CC(C)COC(=O)c1ccccc1O`, for which the outcome was inactive.

Values taken from PubChem BioAssay (EPA / NIEHS).
